Calpain2 inh – inhibitors of pig calpain II. purified calpain II, fluorogenic peptide substrate, 30 min. actives 0.37% (n = 220,000). inhibition, % at 16 µM. AID 1236;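 active = inhibition above about 50%, limit read from the data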
TNF death inh – blocks TNF-alpha induced death of Jurkat FADD-/- cells; AID 463075; actives 0.068% (n = 220,000); activation (protection from cell death), % at 10 µM; Jurkat FADD-/- TNF necroptosis rescue, ATP luminescence, 24 h; 0 = TNF only, 100 = no-TNF cells;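 active = activation, meaning protection from cell death, of at least 50% relative to plate controls; inactive = activation below 50%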;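 also: necroptosis triggered by 40 ng/mL TNF-alpha added together with compound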
HSV replic up – HSV replication enhancement; maximum fold increase; HSV replication augmentation in cells, fold increase; actives 0.005% (n = 220,000); in the data active = maximum fold increase above about 1.5; tested in PC3 cells
L929 necroptosis – blocks zVAD induced death of L929 cells; L929 zVAD necroptosis rescue, ATP luminescence, 24 h; with zVAD 60 µM; actives 0.38% (n = 220,000); AID 1377; viability rescue, % at 10 µM;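 active = activation, scaled between plate controls, above about 75%, limit read from the data; inactive = activation under that limit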;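 also: 0% = zVAD with DMSO and 100% = DMSO alone without zVAD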
zVAD death conf – confirmed blocker of zVAD induced death in L929 cells; shares compounds with L929 necroptosis; L929 zVAD-induced necroptosis rescue, ATP luminescence, 24 h; activation (protection from necroptosis), % at 10 µM; actives 16% (n = 760);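 active = mean protection from necroptosis of at least 50% over duplicate tests; inactive = mean protection below 50%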;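 also: 0% = cells with zVAD alone and 100% = vehicle cells without zVAD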
Starred values were filed as active, the others as inactive; i = inactive; . = no result given. Hits are enriched below; roughly 0.77% of the tested compounds scored in any of these assays.

SMILES | Calpain2 inh | TNF death inh | HSV replic up | L929 necroptosis | zVAD death conf
Nc1nonc1C(=O)NCCNCc1ccccc1OCc1ccccc1F | 13.7 | -2.3 | i | -0.4 | .
NS(=O)(=O)c1ccc(NC(=O)c2ccc(CNS(=O)(=O)c3cc(C(F)(F)F)ccc3Cl)cc2)cc1 | -16.3 | 2.5 | i | 0.1 | .
CCOC(=O)N1CCN(C(=O)c2ccc(NC(=O)CC)cc2)CC1 | 2.2 | -0.3 | i | -0.3 | .
O=S(=O)(NC(=NCCc1ccc(Cl)cc1)c1ccccc1Cl)c1cccs1 | 21.1 | 3.2 | i | 0.4 | .
CCC(=O)Nc1ccc2c(c1)ncn2-c1ccc(C)cc1 | 18.4 | 2.5 | i | 84.2* | 36.0
CCC(C)C(NC(N)=O)C(=O)Nc1ccc(C(=O)OC)cc1 (stereo unspecified) | -2.8 | 0.5 | i | 77.8* | 4.1
CCOc1ccc(/C=C\C(C)=N\O)cc1 | 5.9 | 7.7 | i | 99.0* | 30.8
CC(C)N(Cc1nc(-c2ccccc2)no1)C(=O)CN1C(=O)c2ccccc2C1=O | 17.0 | 0.7 | i | -0.1 | .
C/C(=N\OCC(=O)Nc1ccc2c(c1)OCCO2)c1ccc2c(c1)OCCO2 | 24.9 | 0.7 | i | 85.5* | 4.2
CCC(=O)Nc1ccc(C(=O)CSc2nc3ccccc3[nH]2)cc1 | -43.6 | 1.1 | i | . | .
Cc1c(N(C)C(=O)c2ccco2)c(=O)n(-c2ccccc2)n1C | 39.1 | -1.5 | i | -0.9 | .
O=[N+]([O-])/C(C=Nc1ccccc1O)=C\Nc1ccccc1O | -208.0 | 0.5 | i | 87.5* | 30.7
CCc1ccc(-n2c(=O)c3c(C)c(C)sc3n(CC(=O)NCC3CCCO3)c2=O)cc1 (stereo unspecified) | -18.2 | 1.3 | i | 0.6 | .
O=C(CN1CCC(C(=O)c2cccc(Cl)c2)CC1)Nc1ccc(C(=O)O)cc1 | -14.0 | 0.7 | i | 2.8 | .
O=C(Cn1nnc(-c2ccc(NC(=O)c3ccccc3F)cc2)n1)NCc1ccc(F)cc1 | -46.1 | 2.9 | i | 83.8* | 38.4
Cc1ccc(N=Nc2c(N)[nH]n3c(=O)cc(C)nc23)cc1 | 3.4 | 1.6 | i | 76.5* | 0.1
NC(=O)c1cc([N+](=O)[O-])ccc1NCCN1C(=O)c2ccccc2C1=O | -37.8 | 0.8 | i | 3.8 | .
Cc1ccc(C(=O)NC(=S)NCC2CCCO2)cc1[N+](=O)[O-] (stereo unspecified) | 21.1 | 0.1 | i | 0.9 | .
C(=N\Nc1nc2ccccc2[nH]1)/c1ccncc1 | 29.9 | 30.4 | i | 78.0* | 50.9*
O=C1N=C2N(CCN3CCCCC3)c3ccccc3N2/C1=C\c1ccc([N+](=O)[O-])o1 | -18.6 | -14.4 | i | 75.4* | 0.5
Cc1cccc(CC2SC(N)=NC2=O)c1 (stereo unspecified) | -7.8 | 0.9 | i | 4.3 | .
CCOC(=O)c1[nH]c(C(=O)O)c(CCC(=O)OC)c1C | 2.5 | 0.2 | i | 1.0 | .
Cc1ccc(N2C(=O)CC(Nc3ccc(Cl)c(S(=O)(=O)N(C)C)c3)C2=O)c(C)c1 (stereo unspecified) | -22.4 | -0.2 | i | 3.8 | .
COc1ccc(C2Nc3ccccc3C(=O)N2C2CCCCC2)cc1 (stereo unspecified) | i | -1.3 | i | 1.2 | .
Cc1cnc(N)c2c(=O)oc3ccccc3c12 | -105.3 | -0.7 | i | 84.3* | 3.3
SMILES | Calpain2 inh | TNF death inh | HSV replic up | L929 necroptosis | zVAD death conf
C/C(=N\Nc1nc2ccccc2[nH]1)c1ccc2c(c1)OCO2 | 40.5 | 3.7 | i | 3.7 | .
COc1cc(/C=N/Nc2nc3ccccc3s2)ccc1OC(=O)c1ccccc1F | -7.2 | 31.2 | i | 75.1* | 75.1*
O=C(NC1CC2CCCC(C1)N2Cc1cccs1)c1ccc([N+](=O)[O-])cc1 (stereo unspecified) | 14.5 | 0.4 | i | 1.2 | .
N/C(=N\NC(=O)Nc1ccc(Cl)cc1)c1ccccn1 | 5.4 | 0.9 | i | 81.1* | 2.9
O=C(O)c1ccc(/C=N/Nc2ccc(C(F)(F)F)cn2)cc1 | 7.7 | 57.6* | i | 87.7* | 11.7
O=C(O)c1ccc(/C=N/Nc2cccc(C(F)(F)F)c2)cc1 | -25.3 | -1.1 | i | 3.0 | .
Cc1cnc(NC(=O)c2cc3ccccc3o2)s1 | -22.9 | 9.7 | i | 81.1* | 0.4
COc1cc(Cl)cc(/C=N/NC(N)=O)c1O | -325.4 | -0.7 | i | -0.3 | .
NS(=O)(=O)c1cccc(NC(=O)CSc2nnc(C3CC3)n2Cc2ccccc2)c1 | -0.9 | 1.6 | i | 0.0 | .
Cc1ccc(/C=C/C(=O)Nc2nccs2)o1 | 30.4 | 16.3 | i | 78.9* | 5.6
C(=N\Nc1ccccn1)/c1c[nH]c2ccccc12 | 20.3 | 15.0 | i | 91.6* | 54.9*
COc1ccc(C(=O)/C(=C\c2ccco2)N2C=CC=CC2=C(C#N)C#N)cc1 | -82.1 | 11.2 | i | 96.8* | 27.7
c1ccc(-n2cnc3cc(NCc4cccs4)ccc32)cc1 | -42.0 | -6.5 | i | 84.8* | 45.2
COc1cc(/C=N/Nc2ccccc2)ccc1OC(=O)c1cccs1 | 15.3 | 2.6 | i | -0.6 | .
COc1ccc(N2C3=C(CC4=C2CCCC4=O)C(=O)CCC3)cc1 | -408.7 | -3.7 | i | -0.1 | .
COC(=O)c1ccccc1NC(=O)Nc1ccc(Br)cn1 | -10.3 | 0.9 | i | -0.9 | .
CCC(=O)Nc1ccc(C(=O)CSc2nc3ccc(C)cc3[nH]2)cc1 | -70.5 | 2.6 | i | 75.6* | 38.9
O=C(Nc1ccc(Cl)cc1)Nc1cnccn1 | -24.9 | 0.1 | i | 76.3* | 6.5
CC(=O)C1=C(C)NC(SCC(=O)Nc2nccs2)=C(C#N)C1c1ccccc1Cl (stereo unspecified) | -35.1 | 14.5 | i | 82.0* | 2.7
O=C(NC1CCCCCCC1)c1cc(COc2ccc3ncccc3c2)on1 | 21.4 | -6.3 | i | 76.4* | -0.4
CC(=O)Nc1ccc(/C=N/Nc2nc3ccccc3[nH]2)cc1 | 19.6 | -3.1 | i | 88.4* | 2.1
Cc1nc(-c2ccccc2)sc1-c1ccnn1C | -398.9 | -1.1 | i | 1.5 | .
CCCN1C(=O)/C(=C/c2ccc(C)s2)NC1=S | 20.0 | 29.8 | i | 91.7* | 86.5*
COc1cc(/C=N/Nc2ccc(C(F)(F)F)cn2)ccc1O | -10.1 | 45.3 | i | 78.9* | 92.9*
Brc1csc(/C=N/Nc2nc3ccccc3s2)c1 | -15.5 | 7.0 | i | 76.5* | 2.2
CN(C)S(=O)(=O)c1ccc(Cl)c(NC(=O)CSc2nnnn2-c2ccc(O)cc2)c1 | 12.9 | 9.5 | i | 86.0* | 88.1*
O=C(Cc1ccc(F)cc1)Nc1cccc(-c2ccc3nncn3n2)c1 | 12.3 | 4.9 | i | 89.1* | 3.3
O=C(NCc1nnc(SCc2ccc(F)cc2)n1-c1ccc(F)cc1)C12CC3CC(CC(C3)C1)C2 | 8.6 | -1.2 | . | 2.9 | .
COc1c(F)c(F)c(C(=O)Nc2ccc(NC(=O)Cc3ccccc3)cc2)c(F)c1F | -25.7 | 2.2 | i | 7.3 | .
CC(=O)C(=Cc1ccc(C(=O)O)cc1)C(C)=O | 9.8 | 0.0 | i | 0.8 | .

Screening results: PubChem, several laboratories
